Experimental data from PubChem BioAssay (EPA / NIEHS).
Inconclusive results are not listed. The source made the active and inactive calls. How the source made its calls, unless noted: active means hit-call score of the fitted dose curve at least 0.9, where 1 is the maximum; inactive means score below 0.9.

Tests used:
[1] = target: Glucocorticoid receptor (Homo sapiens) (UniProt P04150); assay: ATG_GR_TRANS: Attagene TRANS-FACTORIAL HepG2 Assay for human Glucocorticoid Receptor (GR) (AID 2282978; active means hit-call score of the fitted dose curve at least 0.9, where 1 is the maximum;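 further: activators score as hits since higher reporter transcript over DMSO is fitted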); conditions: HepG2 Attagene TRANS GR reporter, mRNA transcription
In short: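 Multiplexed TRANS reporter system, HepG2; 24 h exposure; RNA → oligo(dT) RT → reporter-specific PCR → 6-FAM primer extension → HpaI cut → CE fluorescence. Gain-of-signal vs DMSO.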

[2] = target: Oxysterols receptor LXR-alpha (Homo sapiens) (UniProt Q13133); assay: ATG_LXRa_TRANS: Attagene TRANS-FACTORIAL HepG2 Assay for human Liver X Receptor alpha (LXRa) (AID 2282980; active means hit-call score of the fitted dose curve at least 0.9, where 1 is the maximum); conditions: HepG2 Attagene TRANS reporter, LXRa transactivation
In short: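 Transient HepG2 transfectants, 24 h dosing, RT-PCR/CE mRNA reporter quantitation; gain-of-signal vs DMSO.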

[3] = target: Hepatocyte nuclear factor 4-alpha (Homo sapiens) (UniProt P41235); assay: ATG_HNF4a_TRANS: Attagene TRANS-FACTORIAL HepG2 Assay for human Hepatocyte Nuclear Factor 4 alpha (HNF4a) (AID 2282982; active means hit-call score of the fitted dose curve at least 0.9, where 1 is the maximum); conditions: HepG2 HNF4a transactivation reporter, mRNA readout
In short: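 Transfected HepG2 reporter cells are dosed for 24 h; reporter RNA is reverse-transcribed, amplified, fluorescently labelled and HpaI-digested before CE sizing. Positive-direction fit against DMSO.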

[4] = ATG_M_06_TRANS: Attagene TRANS-FACTORIAL HepG2 Assay for M06 Transcription Factor (Internal Marker) (AID 2282983; active means hit-call score of the fitted dose curve at least 0.9, where 1 is the maximum;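 further: reporter transcript level by RT-PCR then capillary electrophoresis fluorescence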); conditions: HepG2 Attagene TRANS M06 internal marker reporter
In short: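 Measured by capillary electrophoresis of fluorescently labelled RT-PCR products, this endpoint reflects reporter mRNA in HepG2 cells harbouring exogenous NR-GAL4 reporter constructs after 24 h exposure, with DMSO as baseline.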

[5] = ATG_M_32_TRANS: Attagene TRANS-FACTORIAL HepG2 Assay for M32 Transcription Factor (Internal Marker) (AID 2282984; active means hit-call score of the fitted dose curve at least 0.9, where 1 is the maximum;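 further: transcript level of a background control reporter unit measured by RT-PCR and capillary electrophoresis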); conditions: HepG2 Attagene TRANS M32 internal marker reporter
In short: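 Using transiently transfected HepG2 cells exposed to test chemicals for 24 h, reporter transcripts are converted to labelled cDNA fragments and quantified by capillary electrophoresis. DMSO defines the activity baseline.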

[6] = target: Nuclear receptor subfamily 4 group A member 2 (Homo sapiens) (UniProt P43354); assay: ATG_NURR1_TRANS: Attagene TRANS-FACTORIAL HepG2 Assay for human Nuclear Receptor Related Protein 1 (NURR1) (AID 2282985; active means hit-call score of the fitted dose curve at least 0.9, where 1 is the maximum); conditions: HepG2 Attagene TRANS reporter, mRNA readout
In short: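 Cells: HepG2, transiently transfected. Exposure: 24 h. Detection: fluorescence of labelled RT-PCR products separated by capillary electrophoresis; upward fit versus DMSO.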

[7] = target: Transcriptional activator Myb (Homo sapiens) (UniProt P10242); assay: ATG_Myb_CIS: Attagene CIS-FACTORIAL HepG2 Assay for human Myeloblastosis (Myb) Proto-Oncogene Transcription Factor (AID 2282986); conditions: HepG2 Attagene CIS-FACTORIAL Myb reporter transcription; actives raise or lower the signal
In short: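 Endogenous transcription factor activity at a Myb-responsive cis element is reported in human liver HepG2 cells after 24 h chemical treatment. Reporter mRNA is detected by RT-PCR and capillary electrophoresis fluorescence, with DMSO as baseline.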

[8] = target: Nuclear respiratory factor 1 (Homo sapiens) (UniProt Q16656); assay: ATG_NRF1_CIS: Attagene CIS-FACTORIAL HepG2 Assay for human Nuclear Respiratory Factor 1 (NRF1) Orphan Gene (AID 2282987); conditions: HepG2 NRF1 cis-element reporter, Attagene multiplex; actives raise or lower the signal
In short: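 Human hepatoma HepG2 cells carrying transfected promoter-regulated reporter units were incubated with test chemicals for 24 h. Reporter transcripts were measured by RT-PCR plus capillary electrophoresis, and endpoints derived by bidirectional fitting with DMSO as baseline.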

[9] = ATG_NFI_CIS: Attagene CIS-FACTORIAL HepG2 Assay for human Nuclear Factor I (NFI) (AID 2282989); conditions: HepG2 cis-regulatory reporter, NFI response element transcription; actives raise or lower the signal
In short: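 HepG2, transient MRTU, 24 h exposure; RNA→cDNA→PCR→FAM label→HpaI→CE fluorescence. Bidirectional fit, DMSO = baseline.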

[10] = target: Myc proto-oncogene protein (Homo sapiens) (UniProt P01106); assay: ATG_Myc_CIS: Attagene CIS-FACTORIAL HepG2 Assay for human Myelocytomatosis (Myc) Proto-Oncogene Transcription Factor (AID 2282990); conditions: HepG2, Attagene cis-reporter transcription factor activity; actives raise or lower the signal
In short: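 HepG2, transient MRTU transfection (cis promoters, endogenous TFs); 24 h dosing; TriZol RNA → oligo(dT) RT → PCR → 6-FAM primer extension → HpaI cut → CE. Bidirectional fit vs DMSO.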

[11] = ATG_NF_kB_CIS: Attagene CIS-FACTORIAL HepG2 Assay for human Nuclear Factor Kappa B (NF-kB) (AID 2282991); conditions: HepG2 Attagene cis-factorial NF-kB reporter mRNA; actives raise or lower the signal
In short: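 Multiplexed cis-reporter assay in transiently transfected HepG2. 24 h treatment; RNA isolated, RT-PCR, labelled fragments resolved by CE. DMSO baseline.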

[12] = ATG_NRF2_ARE_CIS: Attagene CIS-FACTORIAL HepG2 Assay for human Nuclear Factor Erythroid 2 Related Factor 2 (NFR2) response to Antioxidant Response Elements (ARE) (AID 2282992); conditions: HepG2 Attagene ARE/NRF2 reporter, transcription factor activity; actives raise or lower the signal;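 on AC50: reporter mRNA level measured by RT-PCR and capillary electrophoresis fluorescence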
In short: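 Cis-factorial assay: transfected HepG2 reporter library, 24 h dosing, mRNA readout via RT-PCR/CE; DMSO-referenced bidirectional analysis.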

[13] = target: Cellular tumor antigen p53 (Homo sapiens) (UniProt P04637); assay: ATG_p53_CIS: Attagene CIS-FACTORIAL HepG2 Assay for human p53 Transcription Factor (AID 2282994); conditions: HepG2 p53 cis-element reporter, Attagene mRNA; actives raise or lower the signal
In short: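 Using HepG2 hepatoma cells carrying cis-acting multiplexed reporters, mRNA induction is detected after a 24 h exposure. Gain- and loss-of-signal responses are fitted relative to DMSO-treated cells.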

[14] = ATG_Oct_MLP_CIS: Attagene CIS-FACTORIAL HepG2 Assay for human Octamer-Binding Transcription Factor (Oct) (AID 2282993); conditions: HepG2 Attagene cis-factorial Oct reporter, mRNA; actives raise or lower the signal
In short: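 Multiplexed cis-reporter assay in human liver HepG2 cells, 24 h incubation. Reporter RNA amplified and labelled, then resolved by capillary electrophoresis; DMSO serves as negative control and baseline.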

[15] = target: Oxysterols receptor LXR-beta (Homo sapiens) (UniProt P55055); assay: ATG_LXRb_TRANS: Attagene TRANS-FACTORIAL HepG2 Assay for human Liver X Receptor beta (LXRb) (AID 2282981; active means hit-call score of the fitted dose curve at least 0.9, where 1 is the maximum); conditions: HepG2 Attagene TRANS GAL4-LXRb reporter, mRNA
In short: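 Cells: HepG2, transiently transfected with GAL4-UAS reporter units plus LXRb-Gal4 fusion. Treatment: 24 h. Detection: reporter mRNA by RT-PCR, 6-FAM labelling, HpaI digestion, capillary electrophoresis.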

[16] = target: Bile acid receptor (Homo sapiens) (UniProt Q96RI1); assay: ATG_FXR_TRANS: Attagene TRANS-FACTORIAL HepG2 Assay for Farnesoid X Receptor (FXR) (AID 2282979; active means hit-call score of the fitted dose curve at least 0.9, where 1 is the maximum;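 further: hits raise reporter mRNA above DMSO so AC50 marks FXR activation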); conditions: HepG2 Attagene TRANS FXR-GAL4 reporter transcription
In short: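 Chimeric FXR-GAL4 activity in transiently transfected human HepG2 liver cells is scored as induction of reporter mRNA after 24 h of dosing. Detection uses RT-PCR with fluorescent labelling and capillary electrophoresis, with DMSO serving as baseline.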

[17] = BSK_3C_TissueFactor: BioMAP Diversity Plus: 3C Assay for Tissue Factor Biomarker Activity (AID 2282997); conditions: BioMAP 3C HUVEC, tissue factor biomarker readout; actives raise or lower the signal
In short: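 Values derive from bidirectional curve fitting against DMSO of Tissue Factor ELISA signals, taken 24 h after dosing primary human umbilical vein endothelial cells.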

[18] = BSK_3C_uPAR: BioMAP Diversity Plus: 3C Assay for Urokinase-type plasminogen activator receptor (uPAR) Biomarker Activity (AID 2282998); conditions: BioMAP 3C HUVEC, uPAR biomarker ELISA; actives raise or lower the signal
In short: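 Dose primary human umbilical vein endothelial cells, incubate 24 h, measure cell-surface uPAR by ELISA, then fit the signal in both directions against the DMSO negative control.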

[19] = BSK_3C_VCAM1: BioMAP Diversity Plus: 3C Assay for Vascular cell adhesion molecule 1 (VCAM1) Biomarker Activity (AID 2282999); conditions: BioMAP 3C HUVEC, VCAM1 ELISA, cytokine-stimulated; actives raise or lower the signal
In short: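 Endothelial cells from human umbilical vein are treated with test chemical. At 24 h, VCAM-1 is measured by ELISA, and responses in either direction are fitted relative to DMSO.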

Measured: AC50

Transcriptional activator Myb (Homo sapiens), sequence (P10242 whole entry, looked up): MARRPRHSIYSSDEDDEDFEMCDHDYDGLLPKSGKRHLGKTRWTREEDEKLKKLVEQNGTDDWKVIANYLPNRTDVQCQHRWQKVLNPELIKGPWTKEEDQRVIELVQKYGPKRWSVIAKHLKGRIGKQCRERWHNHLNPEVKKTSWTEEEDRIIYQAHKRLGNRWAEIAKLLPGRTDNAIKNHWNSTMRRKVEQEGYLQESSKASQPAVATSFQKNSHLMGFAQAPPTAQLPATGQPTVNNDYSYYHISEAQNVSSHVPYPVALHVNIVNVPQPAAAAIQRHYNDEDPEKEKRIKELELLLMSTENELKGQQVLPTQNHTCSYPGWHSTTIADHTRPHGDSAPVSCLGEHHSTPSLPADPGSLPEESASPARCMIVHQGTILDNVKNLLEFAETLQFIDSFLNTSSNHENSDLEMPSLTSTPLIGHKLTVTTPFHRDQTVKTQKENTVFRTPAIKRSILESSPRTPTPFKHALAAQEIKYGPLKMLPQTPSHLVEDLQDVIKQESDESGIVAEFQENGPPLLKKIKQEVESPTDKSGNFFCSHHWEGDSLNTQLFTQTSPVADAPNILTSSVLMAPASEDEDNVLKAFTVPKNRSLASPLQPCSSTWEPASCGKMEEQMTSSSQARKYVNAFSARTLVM
Nuclear receptor subfamily 4 group A member 2 (Homo sapiens), sequence (P43354 whole entry, looked up): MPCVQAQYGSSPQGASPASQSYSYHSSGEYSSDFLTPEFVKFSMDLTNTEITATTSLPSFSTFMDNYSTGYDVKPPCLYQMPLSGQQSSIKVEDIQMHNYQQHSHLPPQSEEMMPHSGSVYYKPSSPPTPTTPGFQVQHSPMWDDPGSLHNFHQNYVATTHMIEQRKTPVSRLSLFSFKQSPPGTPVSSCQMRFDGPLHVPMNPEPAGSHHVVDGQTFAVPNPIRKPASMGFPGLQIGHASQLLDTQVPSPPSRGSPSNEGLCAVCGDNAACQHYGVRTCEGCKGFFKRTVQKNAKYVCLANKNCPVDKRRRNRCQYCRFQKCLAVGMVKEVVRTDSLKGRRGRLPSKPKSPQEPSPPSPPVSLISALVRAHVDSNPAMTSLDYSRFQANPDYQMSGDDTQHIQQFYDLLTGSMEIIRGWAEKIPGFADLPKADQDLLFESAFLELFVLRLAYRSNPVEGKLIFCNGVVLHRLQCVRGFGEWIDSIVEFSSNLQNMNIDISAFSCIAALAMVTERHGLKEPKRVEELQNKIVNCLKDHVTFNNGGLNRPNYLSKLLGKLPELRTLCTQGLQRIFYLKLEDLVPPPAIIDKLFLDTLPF
Nuclear respiratory factor 1 (Homo sapiens), sequence (Q16656 whole entry, looked up): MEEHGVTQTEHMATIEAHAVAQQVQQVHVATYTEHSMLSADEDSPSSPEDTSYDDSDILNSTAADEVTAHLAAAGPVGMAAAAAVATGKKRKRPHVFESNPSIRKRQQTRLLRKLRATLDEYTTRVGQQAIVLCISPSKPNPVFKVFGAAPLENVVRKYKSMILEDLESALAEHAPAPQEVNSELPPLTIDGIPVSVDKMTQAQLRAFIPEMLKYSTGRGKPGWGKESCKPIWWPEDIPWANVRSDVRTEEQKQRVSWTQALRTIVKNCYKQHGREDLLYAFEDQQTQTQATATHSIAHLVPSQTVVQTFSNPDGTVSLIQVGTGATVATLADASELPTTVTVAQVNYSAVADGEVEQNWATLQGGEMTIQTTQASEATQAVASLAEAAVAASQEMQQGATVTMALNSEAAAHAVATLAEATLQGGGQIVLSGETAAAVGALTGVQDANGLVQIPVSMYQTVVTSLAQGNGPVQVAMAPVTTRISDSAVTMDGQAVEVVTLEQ
Bile acid receptor (Homo sapiens), sequence (Q96RI1 whole entry, looked up, the tested form may be a part): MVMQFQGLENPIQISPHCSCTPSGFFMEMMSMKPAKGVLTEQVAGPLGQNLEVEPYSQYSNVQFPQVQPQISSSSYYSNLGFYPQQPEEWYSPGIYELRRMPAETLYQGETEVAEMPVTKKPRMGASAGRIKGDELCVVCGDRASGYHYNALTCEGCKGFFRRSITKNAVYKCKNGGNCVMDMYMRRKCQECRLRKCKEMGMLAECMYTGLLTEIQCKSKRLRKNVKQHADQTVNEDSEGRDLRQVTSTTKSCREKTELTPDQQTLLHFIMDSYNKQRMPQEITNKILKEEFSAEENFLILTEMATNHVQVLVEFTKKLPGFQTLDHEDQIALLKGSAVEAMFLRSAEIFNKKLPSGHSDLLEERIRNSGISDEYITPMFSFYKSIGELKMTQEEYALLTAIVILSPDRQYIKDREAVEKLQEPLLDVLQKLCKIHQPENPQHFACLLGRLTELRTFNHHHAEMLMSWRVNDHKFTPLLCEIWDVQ
Oxysterols receptor LXR-alpha (Homo sapiens), sequence (Q13133 whole entry, looked up): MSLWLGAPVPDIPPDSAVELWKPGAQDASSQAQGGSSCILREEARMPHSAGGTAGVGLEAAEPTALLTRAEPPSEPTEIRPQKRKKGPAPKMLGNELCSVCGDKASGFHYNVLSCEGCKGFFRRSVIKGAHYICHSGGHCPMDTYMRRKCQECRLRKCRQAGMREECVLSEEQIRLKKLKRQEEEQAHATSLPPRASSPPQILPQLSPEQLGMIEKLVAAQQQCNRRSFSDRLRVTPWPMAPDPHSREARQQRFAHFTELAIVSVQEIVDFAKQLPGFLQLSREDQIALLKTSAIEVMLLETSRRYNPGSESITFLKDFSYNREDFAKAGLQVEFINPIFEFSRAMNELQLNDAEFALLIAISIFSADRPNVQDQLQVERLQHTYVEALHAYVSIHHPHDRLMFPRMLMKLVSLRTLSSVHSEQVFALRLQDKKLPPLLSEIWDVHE
Myc proto-oncogene protein (Homo sapiens), sequence (P01106 whole entry, looked up): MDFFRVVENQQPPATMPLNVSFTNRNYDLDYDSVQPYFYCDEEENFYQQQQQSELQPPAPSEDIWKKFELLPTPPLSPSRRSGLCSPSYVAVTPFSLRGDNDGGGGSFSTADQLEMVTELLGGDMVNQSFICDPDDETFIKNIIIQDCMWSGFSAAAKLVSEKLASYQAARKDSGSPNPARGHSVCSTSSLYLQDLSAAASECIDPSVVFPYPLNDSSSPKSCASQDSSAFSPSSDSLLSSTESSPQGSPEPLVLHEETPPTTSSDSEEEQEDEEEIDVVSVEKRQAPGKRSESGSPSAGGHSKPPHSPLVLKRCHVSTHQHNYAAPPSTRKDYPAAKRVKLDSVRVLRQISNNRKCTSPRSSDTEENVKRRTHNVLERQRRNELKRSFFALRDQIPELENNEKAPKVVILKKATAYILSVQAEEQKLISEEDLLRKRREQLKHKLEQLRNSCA
Hepatocyte nuclear factor 4-alpha (Homo sapiens), sequence (P41235 whole entry, looked up): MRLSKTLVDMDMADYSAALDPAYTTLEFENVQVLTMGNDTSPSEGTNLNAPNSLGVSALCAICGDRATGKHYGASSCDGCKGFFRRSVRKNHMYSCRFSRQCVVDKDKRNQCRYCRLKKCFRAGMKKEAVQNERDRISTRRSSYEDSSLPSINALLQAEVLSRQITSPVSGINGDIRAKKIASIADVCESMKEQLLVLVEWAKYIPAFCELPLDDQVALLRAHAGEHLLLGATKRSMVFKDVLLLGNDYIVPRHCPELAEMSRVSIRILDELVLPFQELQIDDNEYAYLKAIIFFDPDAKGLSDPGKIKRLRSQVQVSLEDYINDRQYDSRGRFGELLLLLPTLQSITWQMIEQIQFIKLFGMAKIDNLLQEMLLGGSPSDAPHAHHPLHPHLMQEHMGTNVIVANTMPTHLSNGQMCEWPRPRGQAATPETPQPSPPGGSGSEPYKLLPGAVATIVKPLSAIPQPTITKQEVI
Cellular tumor antigen p53 (Homo sapiens), sequence (P04637 whole entry, looked up): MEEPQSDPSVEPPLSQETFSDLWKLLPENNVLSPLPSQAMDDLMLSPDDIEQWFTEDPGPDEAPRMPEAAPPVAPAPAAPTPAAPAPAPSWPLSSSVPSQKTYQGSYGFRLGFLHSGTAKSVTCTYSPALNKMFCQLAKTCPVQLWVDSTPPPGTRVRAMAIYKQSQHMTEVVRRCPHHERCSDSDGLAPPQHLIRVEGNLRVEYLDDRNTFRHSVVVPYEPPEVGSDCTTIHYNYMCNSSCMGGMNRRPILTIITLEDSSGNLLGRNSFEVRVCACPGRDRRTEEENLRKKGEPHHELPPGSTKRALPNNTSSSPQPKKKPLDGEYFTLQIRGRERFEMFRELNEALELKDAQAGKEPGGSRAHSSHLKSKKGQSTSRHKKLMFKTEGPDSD
Glucocorticoid receptor (Homo sapiens), sequence (P04150 whole entry, looked up): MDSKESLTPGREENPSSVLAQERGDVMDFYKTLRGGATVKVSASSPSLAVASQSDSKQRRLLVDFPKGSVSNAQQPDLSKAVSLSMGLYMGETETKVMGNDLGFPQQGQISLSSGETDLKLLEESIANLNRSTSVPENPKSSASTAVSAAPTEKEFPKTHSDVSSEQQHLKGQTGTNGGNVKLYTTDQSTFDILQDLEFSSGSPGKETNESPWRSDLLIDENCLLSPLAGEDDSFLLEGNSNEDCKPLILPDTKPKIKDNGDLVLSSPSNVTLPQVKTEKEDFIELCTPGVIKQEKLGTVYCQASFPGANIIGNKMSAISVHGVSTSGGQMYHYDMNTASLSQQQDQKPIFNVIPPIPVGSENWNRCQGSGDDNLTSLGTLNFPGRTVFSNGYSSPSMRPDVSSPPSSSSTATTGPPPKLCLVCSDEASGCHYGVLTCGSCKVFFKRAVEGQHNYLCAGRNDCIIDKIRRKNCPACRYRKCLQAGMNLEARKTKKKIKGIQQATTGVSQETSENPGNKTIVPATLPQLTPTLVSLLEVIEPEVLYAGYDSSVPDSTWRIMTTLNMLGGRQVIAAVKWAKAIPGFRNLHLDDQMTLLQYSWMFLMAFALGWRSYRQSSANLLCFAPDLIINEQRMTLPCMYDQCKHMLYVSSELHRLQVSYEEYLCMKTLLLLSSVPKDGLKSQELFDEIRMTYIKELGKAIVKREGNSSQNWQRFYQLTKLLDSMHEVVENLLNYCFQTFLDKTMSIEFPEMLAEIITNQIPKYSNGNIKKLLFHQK

Cc1cccc(C(C)(C)C)c1O
inactive: [1] | [2] | [3] | [4] | [5] | [6] | [7] | [8] | [9] | [10] | [11] | [12] | [13]

CCCC(CC)c1ccccc1 (centres undefined)
inactive: [1] | [2] | [7] | [10] | [11] | [14] | [13]
active: [8] 158 µM | [9] 181 µM | [12] 165 µM

CC(C)CO
inactive: [1] | [15] | [3] | [4] | [7] | [8] | [9] | [10] | [11] | [12] | [14]

CCCC1CCCC(=O)O1 (centres undefined)
inactive: [1] | [2] | [15] | [5] | [7] | [8] | [9] | [10] | [11] | [12] | [14] | [13]

CCCCCC[C@@H](O)C/C=C\CCCCCCCC(=O)OCC(O)CO (some centres undefined)
inactive: [1] | [15] | [3] | [9] | [11] | [14]
active: [6] 132 µM | [8] 179 µM | [10] 162 µM | [12] 87.9 µM | [13] 181 µM

CCCCNS(=O)(=O)c1ccccc1
inactive: [16] | [2] | [15] | [3] | [4] | [5] | [7] | [8] | [9] | [10] | [11] | [12] | [14] | [13]

CC1(C)CC(O)CC(C)(C)N1[O]
inactive: [16] | [15] | [3] | [4] | [6] | [7] | [8] | [9] | [10] | [11] | [14] | [17] | [18] | [19]
active: [12] 26.6 µM

CCN1CN(CC)CN(CC)C1
active: [9] 162 µM
inactive: [16] | [2] | [15] | [5] | [6] | [8] | [10] | [11] | [12] | [13] | [17] | [18] | [19]

CC(=O)c1ccc(S(=O)(=O)NC(=O)NC2CCCCC2)cc1
inactive: [1] | [6] | [7] | [8] | [9] | [10] | [11] | [12] | [14] | [13]

C=Cc1cccc(C)c1
inactive: [1] | [4] | [5] | [7] | [8] | [9] | [10] | [12] | [14] | [13]

C=CCCCCCCCCO
inactive: [1] | [3] | [4] | [5] | [6] | [7] | [8] | [9] | [10] | [12] | [14] | [13]

C=CC(=O)OCCCCCCCC(C)C
inactive: [16] | [2] | [15] | [4] | [7] | [8] | [9] | [10] | [11] | [13] | [18]
active: [12] 58 µM | [14] 121 µM | [17] 20 µM | [19] 13 µM

CCCCCCCCCCCC(=O)N(C)CC(=O)O
inactive: [1] | [4] | [5] | [7] | [8] | [9] | [10] | [14] | [17] | [18] | [19]
active: [12] 97.5 µM

CCOC(=O)OC(=O)OCC
inactive: [16] | [2] | [15] | [3] | [4] | [5] | [6] | [7] | [8] | [9] | [10] | [11] | [12] | [14] | [13]

COCC(=O)O
inactive: [1] | [3] | [5] | [6] | [8] | [9] | [10] | [11] | [12] | [14] | [13]

CC(C)C(=O)OCCc1ccccc1
inactive: [16] | [2] | [15] | [4] | [5] | [6] | [7] | [8] | [9] | [10] | [11] | [12] | [14] | [17] | [18] | [19]

CCCCCCCCCCCCCc1ccccc1
inactive: [16] | [15] | [3] | [4] | [5] | [7] | [8] | [9] | [10] | [11] | [12] | [14] | [13]

O=C(Oc1ccccc1)c1ccccc1C(=O)Oc1ccccc1
active: [12] 30.7 µM
inactive: [1] | [3] | [5] | [7] | [8] | [9] | [10] | [13] | [17] | [18] | [19]

Cc1ccc([N+](=O)[O-])cc1N
inactive: [16] | [15] | [3] | [4] | [5] | [8] | [9] | [10] | [12] | [14] | [13] | [17] | [18] | [19]

Nc1cccc(N)n1
inactive: [1] | [3] | [4] | [5] | [6] | [8] | [9] | [10] | [12] | [17] | [18] | [19]

C=C(C)C(=O)OCCOC(=O)C(=C)C
inactive: [1] | [3] | [4] | [7] | [8] | [9] | [10] | [11] | [12] | [14] | [13]
